# In PubChem BioAssay (NCI):
# Several values for one entry are separate records, joined by “and”; a condition that tells them apart may be missing. Equal entries are not always repeated. The panel holds about 83,000 compounds, 20% with a hit somewhere; the sample as a whole holds those more often.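 The endpoint reported here, percent growth, reads 100 for growth as untreated, 0 for no net growth and -100 for all cells dead.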 Activity calls are given as the source filed them. The calls were made as follows: active = growth percent below 10; inactive = the rest.
# What was measured:
# Test in all cases: NCI-60 one-dose screen, 48 h (100 = growth as untreated, 0 = no growth, -100 = all killed)
# Settings in all cases: 10 µM unless noted
# HCT-15 colon = test system: HCT-15 colon
# HT29 colon = test system: HT29 colon
# SNB-75 CNS = test system: SNB-75 CNS
# SNB-19 CNS = test system: SNB-19 CNS
# U251 CNS = test system: U251 CNS
# PC-3 prostate = test system: PC-3 prostate
# SK-MEL-5 melanoma = test system: SK-MEL-5 melanoma
# UACC-62 melanoma = test system: UACC-62 melanoma
# LOX IMVI melanoma = test system: LOX IMVI melanoma
# SK-MEL-28 melanoma = test system: SK-MEL-28 melanoma
Structure (SMILES),growth (HCT-15 colon),growth (HT29 colon),growth (SNB-75 CNS),growth (SNB-19 CNS),growth (U251 CNS),growth (PC-3 prostate),growth (SK-MEL-5 melanoma),growth (UACC-62 melanoma),growth (LOX IMVI melanoma),growth (SK-MEL-28 melanoma)
O=C(O)c1c2c(nc3ccccc13)Cc1ccccc1-2,103% (inactive),109% (inactive) and 101% (inactive),99.6% (inactive) and 101% (inactive),108% (inactive) and 101% (inactive),101% (inactive) and 103% (inactive),99.2% (inactive) and 86% (inactive),110% (inactive) and 102% (inactive),105% (inactive) and 92.9% (inactive),99.9% (inactive) and 90.1% (inactive),109% (inactive) and 98.4% (inactive)
Cc1ccc(NC(=S)N/C=C(\c2ccccc2)S(=O)Cc2ccccc2)c(C)c1 (stereo not given),103% (inactive),108% (inactive),87.2% (inactive),100% (inactive),87.9% (inactive),86% (inactive),98.7% (inactive),92.2% (inactive),102% (inactive),112% (inactive)
COC(=O)c1nc(N)nc(C(=O)OC)c1C(=O)c1ccc(F)cc1,103% (inactive),115% (inactive),99.1% (inactive),103% (inactive),102% (inactive),104% (inactive),103% (inactive),105% (inactive),98.6% (inactive),115% (inactive)
CCn1c2ccc(N(C)C)cc2c2cc(N(C)C)ccc21,112% (inactive),78.9% (inactive),99.3% (inactive),102% (inactive),93.9% (inactive),72.9% (inactive),97.6% (inactive),91.9% (inactive),96.8% (inactive),98.9% (inactive)
COC(=O)c1ccccc1Cl,100% (inactive),111% (inactive),96.6% (inactive),108% (inactive),97.4% (inactive),96.9% (inactive),103% (inactive),104% (inactive),98.6% (inactive),115% (inactive)
NC1=NC(c2ccccc2)N=C(Nc2ccccc2)N1 (stereo not given),102% (inactive) and 98.9% (inactive),62.4% (inactive) and 60.7% (inactive),53.1% (inactive) and 12.8% (inactive),67% (inactive) and 76% (inactive),42.8% (inactive) and 44.5% (inactive),65.1% (inactive) and 70.9% (inactive),69.6% (inactive) and 35.6% (inactive),89% (inactive),85.8% (inactive) and 83% (inactive),87.8% (inactive) and 102% (inactive)
Cc1cccc(Cl)c1N,109% (inactive),109% (inactive),100% (inactive),108% (inactive),108% (inactive),95.5% (inactive),110% (inactive),103% (inactive),98.6% (inactive),106% (inactive)
CC(C)(C)OC(=O)c1ccc(NCc2cc(O)ccc2O)cc1,-30.1% (active),73.5% (inactive),30.5% (inactive),62.6% (inactive),20.5% (inactive),12.5% (inactive),52.4% (inactive),8.79% (active),24.3% (inactive),8.43% (active)
CCC(C)(O)CCC(C)(O)CC (stereo not given),112% (inactive),113% (inactive),108% (inactive),105% (inactive),104% (inactive),98.6% (inactive),104% (inactive),108% (inactive),98.1% (inactive),124% (inactive)
CN(C=O)c1ccccc1,95.1% (inactive),99.9% (inactive),80.6% (inactive),102% (inactive),93.5% (inactive),88.4% (inactive),94.5% (inactive),88.7% (inactive),89.5% (inactive),109% (inactive)
COC1C(OC(N)=O)C(O)C(Oc2ccc3c(O)c(NC(=O)c4ccc(O)c(CC=C(C)C)c4)c(=O)oc3c2C)OC1(C)C (stereo not given),23.6% (inactive) and 96% (inactive),105% (inactive) and 110% (inactive),28.8% (inactive) and 77.2% (inactive),101% (inactive) and 92.7% (inactive),42.5% (inactive) and 101% (inactive),90.6% (inactive) and 93.8% (inactive),103% (inactive) and 98.2% (inactive),103% (inactive) and 97.9% (inactive),99.7% (inactive) and 98.4% (inactive),108% (inactive)
N#Cc1ccc(/C=C/C(=O)c2ccccc2)cc1,49.6% (inactive) and 82.3% (inactive),12% (inactive) and 70.5% (inactive),87.3% (inactive),89.9% (inactive),33.2% (inactive) and 62.5% (inactive),52.2% (inactive),90.9% (inactive) and 102% (inactive),91.3% (inactive) and 89.9% (inactive),28% (inactive) and 82% (inactive),124% (inactive) and 93.1% (inactive)
O=[N+]([O-])c1cccc2ccc(N/N=C/c3ccccc3O)nc12,93.6% (inactive) and 98% (inactive),93.3% (inactive) and 106% (inactive),67.8% (inactive) and 87.9% (inactive),99.3% (inactive) and 108% (inactive),93.7% (inactive) and 98.6% (inactive),76.1% (inactive) and 84.4% (inactive),88% (inactive) and 90.9% (inactive),85.5% (inactive) and 94.6% (inactive),83.6% (inactive) and 91.4% (inactive),134% (inactive) and 109% (inactive)
Clc1ccc(/C=C/c2ccc3ccccc3n2)cc1,26.6% (inactive) and 96.4% (inactive) and 81.7% (inactive),2.32% (active) and 79.3% (inactive) and 71.1% (inactive),-21.1% (active) and 98.7% (inactive) and 88.1% (inactive),42.2% (inactive) and 96.2% (inactive) and 98.8% (inactive),16.3% (inactive) and 95.6% (inactive) and 87.1% (inactive),31.3% (inactive) and 271% (inactive) and 92% (inactive),24.4% (inactive) and 88.9% (inactive) and 81.9% (inactive),43.1% (inactive) and 78.5% (inactive) and 75.8% (inactive),18.3% (inactive) and 83% (inactive) and 82.5% (inactive),57.5% (inactive) and 166% (inactive) and 101% (inactive)
COc1ccc(CCn2cnn3c(=O)c4ccccc4nc3c2=O)cc1OC,104% (inactive) and 109% (inactive),106% (inactive) and 104% (inactive),103% (inactive) and 135% (inactive),104% (inactive) and 96.6% (inactive),101% (inactive) and 104% (inactive),102% (inactive) and 98.7% (inactive),101% (inactive) and 97% (inactive),111% (inactive) and 102% (inactive),98% (inactive),109% (inactive) and 125% (inactive)
OCCS,104% (inactive),97% (inactive),91.1% (inactive),108% (inactive),95.3% (inactive),99.8% (inactive),100% (inactive),103% (inactive),96.2% (inactive),109% (inactive)
O=C(O)C(Cc1ccc(OS(=O)(=O)Cc2ccccc2)cc1)NS(=O)(=O)Cc1ccccc1 (stereo not given),99.5% (inactive) and 108% (inactive),101% (inactive) and 119% (inactive),85.7% (inactive) and 94.9% (inactive),96.6% (inactive) and 105% (inactive),104% (inactive),123% (inactive) and 101% (inactive),97.5% (inactive) and 108% (inactive),108% (inactive) and 97.9% (inactive),98% (inactive),108% (inactive) and 116% (inactive)
CCOP(C)(=O)/C(Cc1ccc(OC)c(OC)c1)=N\O (stereo not given),104% (inactive),106% (inactive),88.7% (inactive),105% (inactive),107% (inactive),106% (inactive),96.1% (inactive),96% (inactive),96.5% (inactive),111% (inactive)
Nc1[nH][nH]c(=O)c1N=Nc1ccccc1,96.3% (inactive) and 106% (inactive),107% (inactive) and 88.8% (inactive),79.3% (inactive) and 111% (inactive),99.5% (inactive) and 112% (inactive),109% (inactive) and 105% (inactive),99% (inactive) and 101% (inactive),104% (inactive) and 99.5% (inactive),96.3% (inactive) and 109% (inactive),105% (inactive) and 100% (inactive),111% (inactive) and 118% (inactive)
CC1NC(C)c2ccc3ccccc3c2O1 (stereo not given),106% (inactive),99.8% (inactive),85.6% (inactive),104% (inactive),109% (inactive),93.3% (inactive),104% (inactive),93.7% (inactive),97.7% (inactive),111% (inactive)
Cc1c(O)nc(N)[nH]c1=O,106% (inactive),106% (inactive),102% (inactive),108% (inactive),100% (inactive),101% (inactive),113% (inactive),100% (inactive),99.4% (inactive),110% (inactive)
CC1CC(O)CC(C)(C)C1.CC1CC(O)CC(C)(C)C1.CC1CC(O)CC(C)(C)C1.CC1CC(O)CC(C)(C)C1.[Ti] (stereo not given),110% (inactive),97.2% (inactive),113% (inactive),93.4% (inactive),99.2% (inactive),90.4% (inactive),104% (inactive),76.2% (inactive),106% (inactive),118% (inactive)
